The values that follow come from the supplement of paper PMC7366291.

Common to all, as to conditions: 25 µM; exposure: 24-48 hpf
The test system of assay [1] is Danio rerio Tg(wt1b:EGFP) embryo, pronephros. The assay can be described thus: glomerular separation, fold change vs DMSO control; higher = glomeruli further apart (abnormal). An outline of the steps: (§1)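 Every feature is expressed as a fold change relative to the averaged DMSO-treated embryos of the same day. The exposure ran from 24 to 48 hpf at 28.5°C, with dechorionated Tg(wt1b:EGFP) zebrafish embryos in HEPES-buffered E3 containing 0.003% PTU, 0.5% DMSO and 25 μM compound. Dorsal pronephros images taken in agarose-filled 96-well plates were reduced to maximum projections, on which 16 reference points were set by hand in Fiji for a macro to compute distances and angles. Values more than 2 SD from the feature mean were not used.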

Assay [2] has the same test system. The assay can be described thus: glomerular width (mean of left and right), fold change vs DMSO control; higher = wider glomerulus. An outline of the steps:
as §1

Assay [3] shares this test system. The assay can be described thus: fraction of imaged embryos annotated as normal kidney; higher = less nephrotoxic; extreme values may be limits of the assay. The procedure, abridged:
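Dechorionated Tg(wt1b:EGFP) zebrafish embryos were exposed in 12-well plates to 25 μM compound in 0.5% DMSO, 5 mM HEPES-buffered E3 with 0.003% PTU, from 24 to 48 hpf at 28.5°C. Tricaine-anaesthetised larvae were oriented dorsally in agarose-filled 96-well plates, and pronephroi were imaged by widefield fluorescence (470 nm, 10 z-slices). Each embryo was manually annotated from maximum projections. The read-out is the fraction of embryos per treatment assigned to the normal-kidney category.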

For assay [4] the test system is unchanged. The assay can be described thus: pronephric angle neck segment to proximal convoluted tubule (mean of left and right), fold change vs DMSO control; higher = larger pronephric angle. An outline of the steps:
as §1

Counter-ions that a name gives are not always drawn. ± gives the standard deviation or the standard deviation of the averaged measurements.

In assay [1], `NC12CC3CC(CC(C3)C1)C2` [Adamantamine fumarate] came in with a glomerular separation of 0.809 ± 0.31. This compound had a glomerular width in assay [2] of 1.07 ± 0.033. Further, the “fraction of imaged embryos annotated as normal kidney” value (“fraction of imaged embryos annotated” below) in assay [3] came out at 0.917. Besides, the “pronephric angle neck segment” value in assay [4] is 1.03 ± 0.013.

On to `C=CCOC(Cn1ccnc1)c1ccc(Cl)cc1Cl` (stereo not drawn) [Enilconazole], for which the glomerular separation in assay [1] is 0.575 ± 0.22. In addition, the glomerular width in assay [2] was 1.12 ± 0.024. Besides, in assay [3], the “fraction of imaged embryos annotated” value came to 1. Besides, in assay [4], the “pronephric angle neck segment” value turned out to be 1.1 ± 0.062.

In the case of `CNCCC=C1c2ccccc2C=Cc2ccccc21` [Norcyclobenzaprine], in assay [1], the glomerular separation was found to be 1.12 ± 0.86. In addition, the glomerular width in assay [2] was 1.01 ± 0.051. Besides, the “fraction of imaged embryos annotated” value in assay [3] came out at 0.833. Moreover, the “pronephric angle neck segment” value in assay [4] amounted to 0.94 ± 0.027.

For `CC(C)[C@H](N)C(=O)OCCOCn1cnc2c(=O)nc(N)[nH]c21` [Valacyclovir hydrochloride], the glomerular separation in assay [1] turned out to be 0.851 ± 0.28. The compound further had a glomerular width in assay [2] of 1 ± 0.066. Moreover, the “fraction of imaged embryos annotated” value in assay [3] amounted to 0.917. Moreover, the “pronephric angle neck segment” value in assay [4] was 0.955 ± 0.044.

The compound `COc1cc([C@@H]2c3cc4c(cc3[C@@H](O[C@@H]3O[C@@H]5CO[C@@H](C)O[C@H]5[C@H](O)[C@H]3O)[C@H]3COC(=O)[C@H]23)OCO4)cc(OC)c1O` [Etoposide] had a glomerular separation in assay [1] of 0.917 ± 0.24. This compound also yielded a glomerular width in assay [2] of 1.052 ± 0.0085. The “fraction of imaged embryos annotated” value in assay [3] amounted to 0.75. Besides, in assay [4], the “pronephric angle neck segment” value was 0.982 ± 0.013.

For `CCN(CC)CCOC(=O)C(c1ccccc1)c1ccccc1` [Adiphenine hydrochloride], the glomerular separation in assay [1] came out at 1.14 ± 0.47. The compound further returned a glomerular width in assay [2] of 0.979 ± 0.026. Also, the “fraction of imaged embryos annotated” value in assay [3] is 0.917. Also, the “pronephric angle neck segment” value in assay [4] stood at 0.98401 ± 0.00017.

In assay [1], `CCCN(CCC)C(=O)C(CCC(=O)O)NC(=O)c1ccccc1` (stereo not drawn) [Proglumide] gave a glomerular separation of 0.949 ± 0.28. Moreover, in assay [2], the glomerular width was 1.07 ± 0.049. The “fraction of imaged embryos annotated” value in assay [3] stood at 0.917. Further, the “pronephric angle neck segment” value in assay [4] worked out at 1.037 ± 0.006.

On to `C[C@@H]1[C@H](O)[C@@H](C)/C=C/C=C/C=C/C=C/C=C/C=C/C=C/[C@H](O[C@@H]2O[C@H](C)[C@@H](O)[C@H](N)[C@@H]2O)C[C@@H]2O[C@](O)(C[C@@H](O)C[C@@H](O)[C@H](O)CC[C@@H](O)C[C@@H](O)CC(=O)O[C@H]1C)C[C@H](O)[C@H]2C(=O)O` [Amphotericin B], for which, in assay [1], the glomerular separation is 3.69 ± 2.9. For the same compound, in assay [2], the glomerular width came to 0.907 ± 0.13. Moreover, the “fraction of imaged embryos annotated” value in assay [3] was determined as 0. The “pronephric angle neck segment” value in assay [4] stood at 1.59 ± 0.016.

For the compound `CC(C(=O)O)c1ccc(N2Cc3ccccc3C2=O)cc1` (stereo not drawn) [Indoprofen], in assay [1], the glomerular separation is 2.27 ± 0.52. The glomerular width in assay [2] came out at 0.658 ± 0.069. In addition, the “fraction of imaged embryos annotated” value in assay [3] was 0.2. Moreover, the “pronephric angle neck segment” value in assay [4] came to 1.3 ± 0.1.

`Cc1ccc(/C(=C\CN2CCCC2)c2ccccn2)cc1` [Triprolidine hydrochloride] returned a glomerular separation in assay [1] of 0.823 ± 0.16. For the same compound, the glomerular width in assay [2] turned out to be 1.035 ± 0.0046. Also, the “fraction of imaged embryos annotated” value in assay [3] stood at 0.917. Also, in assay [4], the “pronephric angle neck segment” value is 1.04 ± 0.045.

Take `CN/C(=N\CCSCc1nc[nH]c1C)NC#N` [Cimetidine]: in assay [1], the glomerular separation amounted to 1.02 ± 0.34. In assay [2], the glomerular width was 1.051 ± 0.0067. Besides, the “fraction of imaged embryos annotated” value in assay [3] was found to be 0.917. Besides, in assay [4], the “pronephric angle neck segment” value turned out to be 0.926 ± 0.062.

In assay [1], `C[C@H]1c2cccc(O)c2C(=O)C2=C(O)[C@]3(O)C(=O)C(C(N)=O)=C(O)[C@@H](N(C)C)[C@@H]3[C@@H](O)[C@@H]21` [Doxycycline hydrochloride] displayed a glomerular separation of 1.09 ± 0.26. Also, the glomerular width in assay [2] was 1.02 ± 0.055. Besides, the “fraction of imaged embryos annotated” value in assay [3] was 0.833. Further, the “pronephric angle neck segment” value in assay [4] is 1.034 ± 0.01.

Take `Cc1ccc(S(=O)(=O)NC(=O)NN2CC3CCCC3C2)cc1` (stereo not drawn) [Gliclazide]: the glomerular separation in assay [1] amounted to 0.87 ± 0.46. Besides, the glomerular width in assay [2] came to 1.05 ± 0.021. The “fraction of imaged embryos annotated” value in assay [3] amounted to 0.917. Further, the “pronephric angle neck segment” value in assay [4] came out at 0.982 ± 0.011.

Take `Cc1nc(=O)c2cc(CN(C)c3ccc(C(=O)N[C@@H](CCC(=O)O)C(=O)O)s3)ccc2[nH]1` [Raltitrexed]: the glomerular separation in assay [1] worked out at 0.711 ± 0.3. The compound also showed a glomerular width in assay [2] of 1.08 ± 0.017. Further, the “fraction of imaged embryos annotated” value in assay [3] turned out to be 0.917. Further, in assay [4], the “pronephric angle neck segment” value was 0.9802 ± 0.0082.

With `CN1CCOC(c2ccccc2)c2ccccc2C1` (stereo not drawn) [Nefopam hydrochloride], the glomerular separation in assay [1] stood at 0.828 ± 0.19. Besides, the glomerular width in assay [2] stood at 0.982 ± 0.05. In addition, in assay [3], the “fraction of imaged embryos annotated” value worked out at 0.909. In addition, the “pronephric angle neck segment” value in assay [4] came out at 1.02 ± 0.012.

For the compound `NS(=O)(=O)c1cc(C2(O)NC(=O)c3ccccc32)ccc1Cl` (stereo not drawn) [Chlorthalidone], in assay [1], the glomerular separation came to 1.04 ± 0.23. The glomerular width in assay [2] was 1.04 ± 0.079. For the same compound, the “fraction of imaged embryos annotated” value in assay [3] was determined as 0.75. Further, in assay [4], the “pronephric angle neck segment” value was 1.02 ± 0.073.

Turning to `CC(C)(C#N)c1cc(Cn2cncn2)cc(C(C)(C)C#N)c1` [Anastrozole], the glomerular separation in assay [1] is 1.2 ± 0.37. In assay [2], this compound registered a glomerular width of 1.059 ± 0.0058. For the same compound, in assay [3], the “fraction of imaged embryos annotated” value was determined as 0.75. In assay [4], the “pronephric angle neck segment” value stood at 1.04 ± 0.062.

`CC(=O)CC(c1ccccc1)c1c(O)c2ccccc2oc1=O` (stereo not drawn) [Warfarin] gave a glomerular separation in assay [1] of 1.14 ± 0.45. This compound came in with a glomerular width in assay [2] of 0.797 ± 0.048. The “fraction of imaged embryos annotated” value in assay [3] is 0.333. In addition, in assay [4], the “pronephric angle neck segment” value worked out at 1.25 ± 0.027.

The compound `CC1=C(C(=O)O)N2C(=O)[C@@H](NC(=O)[C@H](N)c3ccc(O)cc3)[C@H]2SC1` [Cefadroxil] came in with a glomerular separation in assay [1] of 1.23 ± 0.49. In addition, the glomerular width in assay [2] was 1.08 ± 0.042. The “fraction of imaged embryos annotated” value in assay [3] stood at 0.833. In addition, the “pronephric angle neck segment” value in assay [4] was found to be 0.923 ± 0.049.

`NC1CCN(c2c(F)cc3c(=O)c(C(=O)O)cn(C4CC4)c3c2Cl)C1` (stereo not drawn) [Clinafloxacin] had a glomerular separation in assay [1] of 1.2 ± 0.45. The compound further gave a glomerular width in assay [2] of 1.03 ± 0.087. Besides, the “fraction of imaged embryos annotated” value in assay [3] was found to be 1. In assay [4], the “pronephric angle neck segment” value was 0.962 ± 0.038.

Regarding `CCCCOc1cc(C(=O)OCCN(CC)CC)ccc1N` [Benoxinate hydrochloride], in assay [1], the glomerular separation is 0.798 ± 0.38. In assay [2], the glomerular width turned out to be 1.07 ± 0.018. Also, in assay [3], the “fraction of imaged embryos annotated” value amounted to 0.833. Moreover, the “pronephric angle neck segment” value in assay [4] came out at 0.9693 ± 0.0068.

For `Cc1ccc(-c2cc(C(F)(F)F)nn2-c2ccc(S(N)(=O)=O)cc2)cc1` [Celecoxib], the glomerular separation in assay [1] came out at 0.968 ± 0.38. In assay [2], the glomerular width stood at 0.913 ± 0.059. In addition, the “fraction of imaged embryos annotated” value in assay [3] came out at 0.833. Further, in assay [4], the “pronephric angle neck segment” value amounted to 1.06 ± 0.014.

`CN(C(=O)C(Cl)Cl)c1ccc(OC(=O)c2ccco2)cc1` [Diloxanide furoate] had a glomerular separation in assay [1] of 2.17 ± 1. In assay [2], this compound came in with a glomerular width of 0.777 ± 0.037. Moreover, the “fraction of imaged embryos annotated” value in assay [3] worked out at 0.25. For the same compound, the “pronephric angle neck segment” value in assay [4] was determined as 1.25 ± 0.081.

`Clc1ccccc1C(c1ccccc1)(c1ccccc1)n1ccnc1` [Clotrimazole] displayed a glomerular separation in assay [1] of 2.06 ± 1.1. In assay [2], this compound registered a glomerular width of 0.861 ± 0.11. Further, the “fraction of imaged embryos annotated” value in assay [3] turned out to be 0.583. In addition, the “pronephric angle neck segment” value in assay [4] was 1.26 ± 0.1.

The compound `CC(=O)N1CCN(c2ccc(OCC3COC(Cn4ccnc4)(c4ccc(Cl)cc4Cl)O3)cc2)CC1` (stereo not drawn) [Ketoconazole] displayed a glomerular separation in assay [1] of 0.931 ± 0.28. The glomerular width in assay [2] was 1.01 ± 0.082. Also, the “fraction of imaged embryos annotated” value in assay [3] worked out at 0.75. In assay [4], the “pronephric angle neck segment” value was found to be 0.994 ± 0.04.

Compound `CCN(CCO)CCCC(C)Nc1ccnc2cc(Cl)ccc12` (stereo not drawn) [Hydroxychloroquine sulfate] gave a glomerular separation in assay [1] of 1.03 ± 0.49. Moreover, in assay [2], the glomerular width stood at 1.038 ± 0.0043. Moreover, the “fraction of imaged embryos annotated” value in assay [3] is 0.833. Moreover, the “pronephric angle neck segment” value in assay [4] stood at 0.935 ± 0.055.

As for `CN1C(=O)CC(c2ccccc2)C1=O` (stereo not drawn) [Phensuximide], the glomerular separation in assay [1] was 0.924 ± 0.43. In addition, in assay [2], the glomerular width worked out at 0.9434 ± 0.0058. The “fraction of imaged embryos annotated” value in assay [3] amounted to 0.889. For the same compound, the “pronephric angle neck segment” value in assay [4] came out at 0.997 ± 0.013.
